The record followed here is PubChem BioAssay (NCI).

The panel holds about 83,000 compounds, 20% with a hit somewhere; the sample as a whole holds those more often.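 Values shown are percent growth following 48 h exposure of cells in 96-well plates to a single concentration of compound; below 10 was considered active.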 Values without a mark were called inactive. Calls of active or inactive are those of the source.

Some test systems named below: SK-MEL-2 melanoma; EKVX NSCLC; SN12C renal; UO-31 renal; TK-10 renal; ACHN renal; CAKI-1 renal; A498 renal; CCRF-CEM leukemia; MOLT-4 leukemia; RPMI-8226 leukemia; OVCAR-8 ovarian; OVCAR-5 ovarian; OVCAR-4 ovarian; SK-OV-3 ovarian; IGROV1 ovarian; OVCAR-3 ovarian; HS 578T breast; NCI/ADR-RES ovarian.
Assay in all cases: NCI-60 one-dose screen, 48 h (100 = growth as untreated, 0 = no growth, -100 = all killed)
Conditions in all cases: 10 µM unless noted

For `CCN(CC)c1ccc2nc3c4ccccc4c(=NC(=O)c4ccccc4-c4c5ccc(N(CC)CC)cc5[o+]c5cc(N(CC)CC)ccc45)cc-3oc2c1`, the growth is 41.7% with SK-MEL-2 melanoma; 54.6% with EKVX NSCLC; 64% in the experiment with SN12C renal; 32.6% in the experiment on UO-31 renal; 74.6% in the experiment on TK-10 renal; 73.6% in the experiment with ACHN renal. The growth was 55.2% in the experiment on CAKI-1 renal; 86.9% in the experiment with A498 renal; 24.4% in the experiment on CCRF-CEM leukemia; -23.9% (active) in the experiment on MOLT-4 leukemia; 1.89% (active) with RPMI-8226 leukemia; 43.8% in the experiment with OVCAR-8 ovarian. Besides, the growth in the experiment with OVCAR-5 ovarian was 73%; in the experiment with OVCAR-4 ovarian it was -47.4% (active); in the experiment with SK-OV-3 ovarian it was 78.9%; in the experiment on IGROV1 ovarian, -66.6% (active); with OVCAR-3 ovarian, -50.1% (active); with HS 578T breast, 63.3%. Further, the growth in the experiment on NCI/ADR-RES ovarian was 51.5%.

Consider `Cc1cc(O)c(C2=NN(c3ccc(S(N)(=O)=O)cc3)C(c3ccccc3Cl)C2)cc1Cl` (configuration not stated), for which the growth with SK-MEL-2 melanoma was 25.2%; with EKVX NSCLC, -1.91% (active); with SN12C renal, 18.8%; in the experiment on UO-31 renal it was 16.5%; with TK-10 renal it was 60.6%; with ACHN renal it was 15.7%. For the same compound, the growth with CAKI-1 renal is -3.01% (active); with A498 renal, 45.9%; in the experiment on CCRF-CEM leukemia, 9.09% (active); in the experiment with MOLT-4 leukemia it was -31.6% (active); in the experiment with RPMI-8226 leukemia, 11%; in the experiment on OVCAR-8 ovarian, -14.5% (active). The growth with OVCAR-5 ovarian was 18.1%; in the experiment on OVCAR-4 ovarian, 34.3%; in the experiment with SK-OV-3 ovarian it was 44.5%; in the experiment on IGROV1 ovarian it was 12.2%; in the experiment with OVCAR-3 ovarian it was -13.1% (active); with HS 578T breast, -4.47% (active). Further, the growth in the experiment with NCI/ADR-RES ovarian is -11% (active).

`CCN1C(=O)N(CC)C2Nn3c(s/c(=C4\C(=O)N(C)c5ccccc54)c3=O)=NC21` (configuration not stated): the growth in the experiment on SK-MEL-2 melanoma was 48.2%; in the experiment on EKVX NSCLC it was 71.2%; in the experiment with SN12C renal, 43.4%; with UO-31 renal, 48.6%; with TK-10 renal it was 8.83% (active); in the experiment with ACHN renal it was 46.9%. Besides, the growth in the experiment with CAKI-1 renal was 36%; in the experiment with A498 renal, -2.65% (active); in the experiment with CCRF-CEM leukemia, 35.8%; in the experiment on MOLT-4 leukemia, 60.5%; in the experiment with RPMI-8226 leukemia it was 48.2%; with OVCAR-8 ovarian it was 38%. The growth in the experiment with OVCAR-5 ovarian was 53.8%; with OVCAR-4 ovarian, 59.6%; with SK-OV-3 ovarian it was 63.4%; in the experiment on IGROV1 ovarian it was 43.3%; in the experiment on OVCAR-3 ovarian, 8.52% (active); in the experiment on HS 578T breast, 38.3%. For the same compound, in the experiment with NCI/ADR-RES ovarian, the growth is 6.8% (active).

Turning to `COc1cc(/C=C/C(=O)c2c(C)nc3ccccc3c2/C=C/c2ccc(C)cc2)cc(OC)c1OC`, the growth with SK-MEL-2 melanoma is 39.7%; in the experiment on EKVX NSCLC, 34.7%; in the experiment with SN12C renal it was 15.2%; with UO-31 renal it was 33.5%; with TK-10 renal it was 54.3%; in the experiment with ACHN renal, 13.7%. The growth in the experiment with CAKI-1 renal was 28.6%; in the experiment on A498 renal it was 32.6%; in the experiment on CCRF-CEM leukemia it was 5.31% (active); in the experiment on MOLT-4 leukemia, 4.36% (active); in the experiment with RPMI-8226 leukemia, -13.4% (active); with OVCAR-8 ovarian, 17%. Moreover, the growth was 17.7% in the experiment on OVCAR-5 ovarian; 39.5% in the experiment on OVCAR-4 ovarian; 58.6% in the experiment on SK-OV-3 ovarian; 21% in the experiment with IGROV1 ovarian; 15.6% with OVCAR-3 ovarian; 46.7% in the experiment on HS 578T breast. Besides, the growth in the experiment with NCI/ADR-RES ovarian is 9.69% (active).

As for `O=C1/C(=C/c2ccccc2)CCc2nc3ccccc3c(/C=C/c3ccc(Cl)cc3)c21`, the growth in the experiment on SK-MEL-2 melanoma was 93.7%; in the experiment with EKVX NSCLC, 79%; in the experiment with SN12C renal, 83.5%; in the experiment on UO-31 renal it was 69.1%; with TK-10 renal it was 145%; in the experiment with ACHN renal, 97.3%. Also, the growth is 83.7% in the experiment on CAKI-1 renal; 92.1% in the experiment with A498 renal; 84.1% in the experiment with CCRF-CEM leukemia; 80.3% with MOLT-4 leukemia; 75.9% in the experiment with RPMI-8226 leukemia; 87.7% with OVCAR-8 ovarian. The growth with OVCAR-5 ovarian is 108%; in the experiment on OVCAR-4 ovarian, 80.5%; in the experiment on SK-OV-3 ovarian, 81.8%; with IGROV1 ovarian, 72.3%; with OVCAR-3 ovarian, 90.1%; in the experiment with HS 578T breast, 104%. Besides, the growth with NCI/ADR-RES ovarian is 89.4%.

For the compound `Cc1ccc(N2CCN(C(=S)c3cccs3)CC2)cc1`, the growth in the experiment on SK-MEL-2 melanoma is 94.9%; with EKVX NSCLC, 108%; in the experiment with SN12C renal, 102%; in the experiment with UO-31 renal, 94.8%; with TK-10 renal, 87.3%; with ACHN renal it was 120%. For the same compound, the growth was 96.4% in the experiment with CAKI-1 renal; 99.1% in the experiment with A498 renal; 95.3% in the experiment on CCRF-CEM leukemia; 93.6% in the experiment on MOLT-4 leukemia; 95.6% in the experiment with RPMI-8226 leukemia; 100% with OVCAR-8 ovarian. Moreover, the growth with OVCAR-5 ovarian was 96.8%; in the experiment with OVCAR-4 ovarian, 107%; with SK-OV-3 ovarian, 106%; in the experiment with IGROV1 ovarian it was 99.3%; in the experiment on OVCAR-3 ovarian, 113%; in the experiment on HS 578T breast, 124%. Besides, in the experiment on NCI/ADR-RES ovarian, the growth is 112%.

As for `CCCCNC(=O)Oc1ccc2c(=O)c3sc4c(=O)c5ccccc5c(=O)c4c3c(=O)c2c1`, the growth is -54.7% (active) in the experiment on SK-MEL-2 melanoma; -77.7% (active) with EKVX NSCLC; -86.3% (active) in the experiment on SN12C renal; -56.7% (active) in the experiment on UO-31 renal; -95.2% (active) with TK-10 renal; -88.9% (active) with ACHN renal. Also, the growth was -75.4% (active) with CAKI-1 renal; -98.8% (active) in the experiment on A498 renal; -29.4% (active) in the experiment on CCRF-CEM leukemia; -44.4% (active) in the experiment with MOLT-4 leukemia; -41.9% (active) with RPMI-8226 leukemia; -20.4% (active) in the experiment on OVCAR-8 ovarian. The growth in the experiment on OVCAR-5 ovarian is -73.6% (active); with OVCAR-4 ovarian, -95.4% (active); in the experiment with SK-OV-3 ovarian, -93.9% (active); in the experiment with IGROV1 ovarian it was -25.6% (active); with OVCAR-3 ovarian it was -69.5% (active); in the experiment with HS 578T breast it was 2.8% (active). Besides, the growth with NCI/ADR-RES ovarian is -19.3% (active).

As to `CCOc1ccccc1-n1c(CN2CCN(C(=O)COc3ccc(CNCCCCCCN4C5CCCC4CC(OC(=O)Nc4cc(C)ccc4OC)C5)cc3)CC2)nc2ccccc2c1=O` (configuration not stated), the growth with SK-MEL-2 melanoma is -90.9% (active); in the experiment with EKVX NSCLC it was -92.1% (active); with SN12C renal, -91% (active); in the experiment on UO-31 renal, -98.5% (active); with TK-10 renal, -86.3% (active); in the experiment on ACHN renal it was -100% (active). Moreover, the growth with CAKI-1 renal is -100% (active); in the experiment on A498 renal, -93.4% (active); with CCRF-CEM leukemia, -64.9% (active); in the experiment with MOLT-4 leukemia, -68% (active); with RPMI-8226 leukemia, -56.8% (active); in the experiment with OVCAR-8 ovarian, -88.4% (active). The growth is -91.5% (active) in the experiment with OVCAR-5 ovarian; -84.7% (active) in the experiment on OVCAR-4 ovarian; -98.7% (active) in the experiment on SK-OV-3 ovarian; -77.4% (active) in the experiment with IGROV1 ovarian; -91.6% (active) in the experiment on OVCAR-3 ovarian; -42.2% (active) with HS 578T breast. Further, the growth in the experiment on NCI/ADR-RES ovarian was 67%.
